# Measurements taken from PMC7862700, “An all-to-all approach to the identification of sequence-specific readers for epigenetic DNA modifications on cytosine”.
# Legend:
# Test in all cases: DAPPL (digital affinity profiling via proximity ligation, sequencing); 10 mM Tris-HCl pH 7.5, 50 mM NaCl, 1 mM DTT, 4% glycerol, room temperature, 30 min; GST-TFs on glutathione beads, 16-mer random dsDNA library, 0.1% formaldehyde crosslink after washing; high values mean tight binding
# [1] = molecular target: T1, FEV (Homo sapiens, UniProt Q99581 1-238); details: protein: recombinant; tags: N-terminal GST; dsDNA, one strand shown
# T1 sequence: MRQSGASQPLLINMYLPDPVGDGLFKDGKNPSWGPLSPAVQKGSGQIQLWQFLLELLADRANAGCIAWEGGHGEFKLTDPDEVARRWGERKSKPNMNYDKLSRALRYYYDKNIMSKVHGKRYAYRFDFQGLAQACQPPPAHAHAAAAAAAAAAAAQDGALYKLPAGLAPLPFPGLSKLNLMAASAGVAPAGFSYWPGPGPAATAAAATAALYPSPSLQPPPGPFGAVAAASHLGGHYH
# In short: (§1)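 Human transcription factors were made in yeast as GST fusions, captured on glutathione beads and barcoded with DNA. With a tag-only sample included, the pool was incubated with 200 nmole of a random double-stranded 16-mer DNA library in Tris/NaCl/DTT/glycerol buffer at room temperature for 30 min, then crosslinked with 0.1% formaldehyde after washing, ligated by proximity, amplified and sequenced. For binding signal, each hexamer's read frequency for a factor is divided by its frequency for the tag-only sample.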
# [2] = molecular target: ETV5 (Homo sapiens, UniProt P41161 1-510); details: protein: recombinant; tags: N-terminal GST; dsDNA, one strand shown
# Chain of ETV5 (P41161 whole entry): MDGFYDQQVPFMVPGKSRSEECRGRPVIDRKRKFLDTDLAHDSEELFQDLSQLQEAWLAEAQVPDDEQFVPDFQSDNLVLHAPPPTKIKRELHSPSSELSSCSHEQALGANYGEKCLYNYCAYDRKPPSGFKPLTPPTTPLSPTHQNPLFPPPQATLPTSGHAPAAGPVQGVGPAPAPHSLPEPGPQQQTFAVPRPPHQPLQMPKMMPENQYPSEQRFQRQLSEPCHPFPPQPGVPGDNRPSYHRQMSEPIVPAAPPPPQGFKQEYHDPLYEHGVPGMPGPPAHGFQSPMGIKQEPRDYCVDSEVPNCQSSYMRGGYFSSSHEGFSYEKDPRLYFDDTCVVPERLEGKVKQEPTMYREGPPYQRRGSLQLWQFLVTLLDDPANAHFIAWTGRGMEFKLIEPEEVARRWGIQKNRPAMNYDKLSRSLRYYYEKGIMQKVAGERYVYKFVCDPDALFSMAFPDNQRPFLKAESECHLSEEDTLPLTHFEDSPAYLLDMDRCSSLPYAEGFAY
# In short: as §1
# [3] = molecular target: HSF1 (Homo sapiens, UniProt Q00613 1-529); details: protein: recombinant; tags: N-terminal GST; chain copies: 3; dsDNA, one strand shown
# Chain of HSF1 (Q00613 whole entry): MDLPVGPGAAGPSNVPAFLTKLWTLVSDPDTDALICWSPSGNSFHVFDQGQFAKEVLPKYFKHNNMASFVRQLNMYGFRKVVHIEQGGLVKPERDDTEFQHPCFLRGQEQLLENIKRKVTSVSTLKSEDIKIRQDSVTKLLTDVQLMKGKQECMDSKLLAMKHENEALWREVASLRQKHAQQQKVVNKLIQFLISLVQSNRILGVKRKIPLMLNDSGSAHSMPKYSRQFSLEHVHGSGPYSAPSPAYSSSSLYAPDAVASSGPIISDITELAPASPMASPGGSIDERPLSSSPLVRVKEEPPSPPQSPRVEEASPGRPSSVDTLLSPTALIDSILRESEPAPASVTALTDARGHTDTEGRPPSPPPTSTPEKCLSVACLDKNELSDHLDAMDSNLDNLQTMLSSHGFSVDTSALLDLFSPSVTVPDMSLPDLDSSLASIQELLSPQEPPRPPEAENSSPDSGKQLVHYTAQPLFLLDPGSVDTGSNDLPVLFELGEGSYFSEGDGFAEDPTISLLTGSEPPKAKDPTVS
# In short: as §1
# [4] = molecular target: T2, SPIC (Homo sapiens, UniProt Q8N5J4 1-248); details: protein: recombinant; tags: N-terminal GST; dsDNA, one strand shown
# T2 sequence: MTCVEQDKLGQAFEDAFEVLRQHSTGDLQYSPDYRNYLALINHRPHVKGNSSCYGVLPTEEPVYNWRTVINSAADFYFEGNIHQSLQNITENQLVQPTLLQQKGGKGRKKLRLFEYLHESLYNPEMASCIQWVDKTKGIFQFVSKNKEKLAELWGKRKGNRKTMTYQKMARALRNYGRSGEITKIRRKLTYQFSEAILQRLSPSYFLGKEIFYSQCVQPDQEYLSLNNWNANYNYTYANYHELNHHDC
# In short: as §1
# [5] = molecular target: ELF4 (Homo sapiens, UniProt Q99607 1-663); details: protein: recombinant; tags: N-terminal GST; dsDNA, one strand shown
# Chain of ELF4 (Q99607 whole entry): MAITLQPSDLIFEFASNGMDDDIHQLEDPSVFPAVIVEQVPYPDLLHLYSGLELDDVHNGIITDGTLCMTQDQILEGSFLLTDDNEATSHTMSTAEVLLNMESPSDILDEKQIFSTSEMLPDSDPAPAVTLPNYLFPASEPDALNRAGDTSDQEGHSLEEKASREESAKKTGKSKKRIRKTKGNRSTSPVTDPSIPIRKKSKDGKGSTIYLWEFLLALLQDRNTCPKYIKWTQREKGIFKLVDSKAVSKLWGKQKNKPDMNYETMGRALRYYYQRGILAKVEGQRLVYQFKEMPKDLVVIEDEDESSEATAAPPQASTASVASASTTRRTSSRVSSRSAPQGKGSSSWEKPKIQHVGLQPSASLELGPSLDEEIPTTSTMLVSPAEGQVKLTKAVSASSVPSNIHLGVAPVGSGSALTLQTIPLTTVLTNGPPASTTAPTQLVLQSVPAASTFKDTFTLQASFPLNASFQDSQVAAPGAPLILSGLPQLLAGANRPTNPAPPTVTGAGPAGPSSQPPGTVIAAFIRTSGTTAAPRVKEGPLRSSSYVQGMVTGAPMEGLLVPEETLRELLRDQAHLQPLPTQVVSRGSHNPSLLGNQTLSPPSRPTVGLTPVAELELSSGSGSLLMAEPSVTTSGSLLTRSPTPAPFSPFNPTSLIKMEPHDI
# In short: as §1
# [6] = molecular target: T3, ELK4 (Homo sapiens, UniProt P28324-2 1-405); details: protein: recombinant; tags: N-terminal GST; dsDNA, one strand shown
# T3 sequence: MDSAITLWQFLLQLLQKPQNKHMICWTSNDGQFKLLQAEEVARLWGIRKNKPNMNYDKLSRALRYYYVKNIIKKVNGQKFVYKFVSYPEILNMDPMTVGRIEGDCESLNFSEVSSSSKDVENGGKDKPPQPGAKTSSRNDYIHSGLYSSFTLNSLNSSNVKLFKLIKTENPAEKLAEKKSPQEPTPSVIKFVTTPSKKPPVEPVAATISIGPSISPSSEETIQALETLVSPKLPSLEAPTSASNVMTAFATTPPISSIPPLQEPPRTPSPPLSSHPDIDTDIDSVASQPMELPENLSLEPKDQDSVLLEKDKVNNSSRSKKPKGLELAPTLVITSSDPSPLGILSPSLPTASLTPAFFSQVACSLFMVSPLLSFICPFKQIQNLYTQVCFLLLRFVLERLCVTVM
# In short: as §1
# [7] = molecular target: T4, ETV2 (Homo sapiens, UniProt O00321 1-342); details: protein: recombinant; tags: N-terminal GST; dsDNA, one strand shown
# T4 sequence: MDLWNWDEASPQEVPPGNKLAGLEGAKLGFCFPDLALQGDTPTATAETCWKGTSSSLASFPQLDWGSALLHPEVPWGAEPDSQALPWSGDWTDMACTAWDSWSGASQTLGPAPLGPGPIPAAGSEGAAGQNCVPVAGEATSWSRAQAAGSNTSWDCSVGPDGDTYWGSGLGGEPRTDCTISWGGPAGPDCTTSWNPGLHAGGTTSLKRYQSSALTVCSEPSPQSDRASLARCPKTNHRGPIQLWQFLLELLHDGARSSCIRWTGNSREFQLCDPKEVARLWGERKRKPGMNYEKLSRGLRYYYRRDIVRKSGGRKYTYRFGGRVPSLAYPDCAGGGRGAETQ
# In short: as §1
# [8] = molecular target: T5, ELF3 (Homo sapiens, UniProt P78545 1-371); details: protein: recombinant; tags: N-terminal GST; dsDNA, one strand shown
# T5 sequence: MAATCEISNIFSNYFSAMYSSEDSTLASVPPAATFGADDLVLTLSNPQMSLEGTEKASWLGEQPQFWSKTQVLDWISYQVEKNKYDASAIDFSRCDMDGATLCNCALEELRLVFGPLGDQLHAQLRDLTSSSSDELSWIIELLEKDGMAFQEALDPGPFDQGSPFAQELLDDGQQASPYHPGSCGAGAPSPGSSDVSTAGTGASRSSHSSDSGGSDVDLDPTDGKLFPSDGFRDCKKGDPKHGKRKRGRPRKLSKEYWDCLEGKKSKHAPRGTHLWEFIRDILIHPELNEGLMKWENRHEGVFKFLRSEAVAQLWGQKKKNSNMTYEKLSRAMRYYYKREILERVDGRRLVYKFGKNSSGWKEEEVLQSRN
# In short: as §1
# [9] = molecular target: CRX (Homo sapiens, UniProt O43186 1-299); details: protein: recombinant; tags: N-terminal GST; dsDNA, one strand shown
# Chain of CRX (O43186 whole entry): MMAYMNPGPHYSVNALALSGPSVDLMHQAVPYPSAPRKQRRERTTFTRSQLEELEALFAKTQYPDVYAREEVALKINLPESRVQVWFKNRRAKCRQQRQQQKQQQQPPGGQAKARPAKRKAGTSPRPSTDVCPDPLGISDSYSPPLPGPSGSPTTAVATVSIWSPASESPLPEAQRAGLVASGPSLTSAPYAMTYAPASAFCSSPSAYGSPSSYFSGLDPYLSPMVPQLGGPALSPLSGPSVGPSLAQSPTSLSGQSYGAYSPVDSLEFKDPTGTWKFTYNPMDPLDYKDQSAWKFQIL
# In short: as §1
# [10] = molecular target: ETV1 (Homo sapiens, UniProt P50549 1-477); details: protein: recombinant; tags: N-terminal GST; dsDNA, one strand shown
# Chain of ETV1 (P50549 whole entry): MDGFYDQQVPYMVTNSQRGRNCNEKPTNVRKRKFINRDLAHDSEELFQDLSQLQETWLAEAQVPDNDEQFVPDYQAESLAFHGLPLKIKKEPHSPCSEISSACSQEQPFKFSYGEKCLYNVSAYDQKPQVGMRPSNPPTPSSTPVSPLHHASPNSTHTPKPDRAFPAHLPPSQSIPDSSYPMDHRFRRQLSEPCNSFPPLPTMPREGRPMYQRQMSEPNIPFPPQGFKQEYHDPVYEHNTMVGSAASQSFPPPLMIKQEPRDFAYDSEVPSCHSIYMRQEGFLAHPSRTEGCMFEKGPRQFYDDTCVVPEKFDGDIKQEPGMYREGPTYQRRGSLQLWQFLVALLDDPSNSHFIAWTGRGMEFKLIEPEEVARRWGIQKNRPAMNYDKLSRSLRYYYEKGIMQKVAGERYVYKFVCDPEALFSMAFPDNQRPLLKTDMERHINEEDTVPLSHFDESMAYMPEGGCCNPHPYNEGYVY
# In short: as §1
# [11] = molecular target: T6, ERF (Homo sapiens, UniProt P50548 1-548); details: protein: recombinant; tags: N-terminal GST; dsDNA, one strand shown
# T6 sequence: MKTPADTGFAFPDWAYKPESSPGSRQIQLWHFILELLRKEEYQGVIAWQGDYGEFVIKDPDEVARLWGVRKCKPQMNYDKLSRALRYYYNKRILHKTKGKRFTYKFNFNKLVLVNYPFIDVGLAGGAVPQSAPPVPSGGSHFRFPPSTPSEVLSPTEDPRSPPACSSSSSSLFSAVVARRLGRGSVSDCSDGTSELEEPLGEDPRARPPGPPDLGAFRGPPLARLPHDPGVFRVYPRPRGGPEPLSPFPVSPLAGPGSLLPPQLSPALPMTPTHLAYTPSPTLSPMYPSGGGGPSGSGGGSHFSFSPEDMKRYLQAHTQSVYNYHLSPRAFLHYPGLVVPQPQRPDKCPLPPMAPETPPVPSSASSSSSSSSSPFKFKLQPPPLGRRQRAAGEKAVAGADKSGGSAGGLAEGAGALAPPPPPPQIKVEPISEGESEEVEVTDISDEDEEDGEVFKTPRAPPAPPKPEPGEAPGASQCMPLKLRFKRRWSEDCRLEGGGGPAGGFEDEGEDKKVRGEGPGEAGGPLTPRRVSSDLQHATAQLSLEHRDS
# In short: as §1
# [12] = molecular target: T7, ETV3L (Homo sapiens, UniProt Q6ZN32 1-361); details: protein: recombinant; tags: N-terminal GST; dsDNA, one strand shown
# T7 sequence: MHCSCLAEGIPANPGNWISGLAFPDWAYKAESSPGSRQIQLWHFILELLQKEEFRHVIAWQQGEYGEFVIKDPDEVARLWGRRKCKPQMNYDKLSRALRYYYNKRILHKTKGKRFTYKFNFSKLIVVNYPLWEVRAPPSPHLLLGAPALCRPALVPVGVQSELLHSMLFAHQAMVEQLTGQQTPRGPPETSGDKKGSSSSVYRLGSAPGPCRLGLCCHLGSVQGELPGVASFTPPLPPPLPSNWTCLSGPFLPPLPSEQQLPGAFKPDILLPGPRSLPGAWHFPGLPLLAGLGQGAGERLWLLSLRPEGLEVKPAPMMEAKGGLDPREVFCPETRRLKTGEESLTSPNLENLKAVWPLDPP
# In short: as §1
# [13] = molecular target: T8, ETS2 (Homo sapiens, UniProt P15036 1-469); details: protein: recombinant; tags: N-terminal GST; dsDNA, one strand shown
# T8 sequence: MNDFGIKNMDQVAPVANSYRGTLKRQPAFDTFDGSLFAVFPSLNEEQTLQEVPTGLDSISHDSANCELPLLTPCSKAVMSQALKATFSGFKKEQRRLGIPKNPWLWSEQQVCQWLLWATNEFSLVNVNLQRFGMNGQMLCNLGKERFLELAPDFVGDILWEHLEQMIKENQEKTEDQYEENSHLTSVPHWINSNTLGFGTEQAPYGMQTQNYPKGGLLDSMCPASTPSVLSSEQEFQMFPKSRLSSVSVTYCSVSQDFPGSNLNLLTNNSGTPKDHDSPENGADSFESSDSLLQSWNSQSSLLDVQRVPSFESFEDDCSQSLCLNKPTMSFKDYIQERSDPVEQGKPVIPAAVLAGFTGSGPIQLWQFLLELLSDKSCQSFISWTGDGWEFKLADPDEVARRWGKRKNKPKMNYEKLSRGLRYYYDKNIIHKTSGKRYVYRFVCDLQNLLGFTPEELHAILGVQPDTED
# In short: as §1
# [14] = molecular target: T9, SPDEF (Homo sapiens, UniProt O95238 1-335); details: protein: recombinant; tags: N-terminal GST; dsDNA, one strand shown
# T9 sequence: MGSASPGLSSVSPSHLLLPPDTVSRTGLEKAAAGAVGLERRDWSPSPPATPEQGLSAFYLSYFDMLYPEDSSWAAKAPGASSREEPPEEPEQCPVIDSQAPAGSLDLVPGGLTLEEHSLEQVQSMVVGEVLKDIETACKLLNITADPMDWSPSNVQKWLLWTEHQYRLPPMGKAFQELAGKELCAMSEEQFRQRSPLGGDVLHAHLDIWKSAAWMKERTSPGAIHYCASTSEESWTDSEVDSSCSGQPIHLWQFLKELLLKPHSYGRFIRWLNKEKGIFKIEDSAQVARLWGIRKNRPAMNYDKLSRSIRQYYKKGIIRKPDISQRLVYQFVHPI
# In short: as §1
# [15] = molecular target: T10, ETV7 (Homo sapiens, UniProt Q9Y603 1-341); details: protein: recombinant; tags: N-terminal GST; dsDNA, one strand shown
# T10 sequence: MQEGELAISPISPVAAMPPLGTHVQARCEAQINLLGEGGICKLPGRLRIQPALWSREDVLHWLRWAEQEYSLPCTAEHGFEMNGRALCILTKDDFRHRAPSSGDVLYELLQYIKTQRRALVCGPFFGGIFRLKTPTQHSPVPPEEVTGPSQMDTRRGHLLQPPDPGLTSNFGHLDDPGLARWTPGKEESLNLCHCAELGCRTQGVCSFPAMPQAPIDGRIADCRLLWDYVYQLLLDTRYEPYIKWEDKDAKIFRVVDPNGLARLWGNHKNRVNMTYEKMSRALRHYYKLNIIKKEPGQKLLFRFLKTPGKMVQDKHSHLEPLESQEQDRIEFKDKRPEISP
# In short: as §1
# [16] = molecular target: T11, ELF5 (Homo sapiens, UniProt Q9UKW6-2 1-255); details: protein: recombinant; tags: N-terminal GST; dsDNA, one strand shown
# T11 sequence: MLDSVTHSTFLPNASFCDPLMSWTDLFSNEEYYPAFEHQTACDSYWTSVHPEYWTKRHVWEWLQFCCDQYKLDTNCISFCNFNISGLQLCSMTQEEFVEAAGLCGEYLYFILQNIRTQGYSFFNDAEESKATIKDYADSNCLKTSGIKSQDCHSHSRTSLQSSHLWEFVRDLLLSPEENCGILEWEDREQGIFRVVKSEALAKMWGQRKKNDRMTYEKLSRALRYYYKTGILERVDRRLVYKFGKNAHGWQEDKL
# In short: as §1
# [17] = molecular target: T12, ETV3 (Homo sapiens, UniProt P41162-2 1-143); details: protein: recombinant; tags: N-terminal GST; dsDNA, one strand shown
# T12 sequence: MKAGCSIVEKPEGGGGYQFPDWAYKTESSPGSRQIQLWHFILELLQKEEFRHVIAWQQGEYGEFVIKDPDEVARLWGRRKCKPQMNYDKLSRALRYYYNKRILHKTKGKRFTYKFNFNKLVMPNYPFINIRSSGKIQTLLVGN
# In short: as §1
# [18] = molecular target: ETV6 (Homo sapiens, UniProt P41212 1-452); details: protein: recombinant; tags: N-terminal GST; dsDNA, one strand shown
# Chain of ETV6 (P41212 whole entry): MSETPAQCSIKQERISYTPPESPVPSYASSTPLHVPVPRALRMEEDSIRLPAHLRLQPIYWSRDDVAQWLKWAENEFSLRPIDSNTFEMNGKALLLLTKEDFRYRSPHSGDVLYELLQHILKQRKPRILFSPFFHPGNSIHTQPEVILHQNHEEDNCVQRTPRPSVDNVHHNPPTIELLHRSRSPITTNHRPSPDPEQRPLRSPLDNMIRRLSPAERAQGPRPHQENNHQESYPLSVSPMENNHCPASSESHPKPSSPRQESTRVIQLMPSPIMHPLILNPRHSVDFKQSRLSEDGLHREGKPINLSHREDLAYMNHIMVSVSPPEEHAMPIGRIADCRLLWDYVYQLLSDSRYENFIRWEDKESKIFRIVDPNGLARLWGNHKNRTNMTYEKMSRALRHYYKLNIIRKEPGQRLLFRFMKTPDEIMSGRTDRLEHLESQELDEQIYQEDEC
# In short: as §1
sequence,measurement,setting,value
CTCTTA,binding signal,[1],"1.34 fold enrichment (6-mer frequency, TF over GST control)"
same,binding signal,[2],"1.41 fold enrichment (6-mer frequency, TF over GST control)"
same,binding signal,[3],"1.52 fold enrichment (6-mer frequency, TF over GST control)"
same,binding signal,[4],"1.4 fold enrichment (6-mer frequency, TF over GST control)"
same,binding signal,[5],"1.32 fold enrichment (6-mer frequency, TF over GST control)"
same,binding signal,[6],"1.34 fold enrichment (6-mer frequency, TF over GST control)"
same,binding signal,[7],"1.49 fold enrichment (6-mer frequency, TF over GST control)"
same,binding signal,[8],"1.27 fold enrichment (6-mer frequency, TF over GST control)"
same,binding signal,[9],"2.2 fold enrichment (6-mer frequency, TF over GST control)"
same,binding signal,[10],"1.38 fold enrichment (6-mer frequency, TF over GST control)"
same,binding signal,[11],"1.45 fold enrichment (6-mer frequency, TF over GST control)"
same,binding signal,[12],"1.5 fold enrichment (6-mer frequency, TF over GST control)"
same,binding signal,[13],"1.33 fold enrichment (6-mer frequency, TF over GST control)"
same,binding signal,[14],"1.24 fold enrichment (6-mer frequency, TF over GST control)"
same,binding signal,[15],"1.28 fold enrichment (6-mer frequency, TF over GST control)"
same,binding signal,[16],"1.31 fold enrichment (6-mer frequency, TF over GST control)"
same,binding signal,[17],"1.38 fold enrichment (6-mer frequency, TF over GST control)"
same,binding signal,[18],"1.39 fold enrichment (6-mer frequency, TF over GST control)"
